# Test results from PubChem BioAssay.
# The source made the active and inactive calls. Unless noted, the rule behind the calls is not given here.
# Legend:
# [1] = compounds binding Alexa647 anti-His antibody – biochemical, small-molecule microarray, 635 nm fluorescence, artefact control for SMM control protein annotation, primary screen (AID 1128); settings: higher = more signal;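 note: score merges feature fluorescence with signal-to-noise for each printed compound spot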
# [2] = tested on: Human papillomavirus type 1a E7 protein (residues 1-88); assay: HPV1a E7 small-molecule binders, primary screen, biochemical, small-molecule microarray, residues 1-88, 635 nm (AID 1129); settings: small-molecule microarray binding, fluorescence 635 nm; higher = more signal
# [3] = biological target: Focal adhesion kinase 1 (Homo sapiens) (UniProt Q05397); assay: PTK2 protein binding on printed compound slides – biochemical, small-molecule microarray, 635/667 nm fluorescence, BSA, DTT, primary screen (AID 1130); settings: 635 nm fluorescence, higher = more signal;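 note: composite of spot emission at 667 nm and signal to noise over triplicate slides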
# [4] = tested on: Fibrinogen (Alexa647-labelled); assay: Alexa647-fibrinogen binding to printed small molecules – biochemical, small-molecule microarray, 635/667 nm fluorescence, artefact control for SMM control-protein annotation, profiling panel (AID 1131); settings: fibrinogen-A647 binding fluorescence, higher = more signal;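 note: z-score merges 667 nm fluorescence with per-spot signal-to-noise over triplicate slides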
# [5] = biological target: Follistatin (Homo sapiens) (UniProt P19883); assay: FST protein binding to printed compounds – biochemical, small-molecule microarray, 635/667 nm fluorescence, primary screen (AID 1132); settings: 635 nm fluorescence, higher = more signal
# [6] = biological target: Fibroblast growth factor 2 (Homo sapiens) (UniProt P09038); assay: basic fibroblast growth factor binding to printed compounds – biochemical, small-molecule microarray, 635/667 nm fluorescence, primary screen (AID 1133); settings: FGF2, fluorescence 635/667, higher = more signal
# [7] = JC-1 mitochondrial potential readout, lung cancer cells – cell-based, A549, JC-1 fluorescence, basal, 24 h, 100 nL, profiling panel (AID 1138); settings: higher = more signal;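 note: A549 lung adenocarcinoma cells under basal conditions with no added stimulus; test concentration not given here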
# Lefty1 = Lefty1 protein binding to printed compounds – biochemical, small-molecule microarray, 635/667 nm fluorescence, primary screen (AID 1139); settings: fluorescence 635/667, higher = more signal
# [8] = tested on: wheat germ agglutinin (Triticum aestivum), Alexa647-labelled; assay: Alexa647-WGA lectin binding to printed small molecules – biochemical, small-molecule microarray, 635/667 nm fluorescence, artefact control for SMM control-protein annotation, profiling panel (AID 1140); settings: WGA-A647 binding, 635 nm fluorescence, higher = more signal;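 note: score merges 667 nm feature emission with signal to noise over triplicate slides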
# [9] = biological target: Luciferin 4-monooxygenase (Photinus pyralis) (UniProt P08659); assay: inhibition of purified Photinus pyralis luciferase – biochemical, luminescence, purified enzyme, 2006 set, primary screen (AID 1141); settings: purified firefly luciferase, SteadyGlo luminescence, 30 min; higher = more signal, called active from +8 up or from −8 down;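 note: cell-free assay with purified firefly luciferase at 100 ng per well in PBS; test concentration not given here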
# [10] = tested on: Wnt5a (protein binding on small-molecule microarray); assay: small molecules binding Wnt5a protein – biophysical, small-molecule microarray, 635/667 nm fluorescence, primary screen (AID 1142); settings: 635 nm fluorescence, higher = more signal;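 note: fluorescence read at 667 nm with signal to noise per printed feature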
# [11] = ATP-based viability of Huh7 replicon cells – cell-based, CellTiter-Glo luminescence, basal, 48 h, cytotoxicity control for HCV replication inhibitor project, primary screen (AID 1143); settings: higher = more signal, called active from +8 up or from −8 down;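 note: Huh7 hepatoma cells carrying a hepatitis C replication reporter with no stimulus; test concentration not given here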
# [12] = Pseudomonas biofilm growth suppression – PAO1 strain, BacTiter-Glo luminescence, LB-PBS, primary screen (AID 1144); settings: P. aeruginosa PAO1 biofilm, 12 h, higher = more signal
# [13] = basal CRE-LacZ reporter activity in PC12 – cell-based, unstimulated, primary screen (AID 1145); settings: no forskolin, luminescence, 4.5 h, higher = more signal, called active from +8 up or from −8 down
# [14] = forskolin-driven CRE-LacZ activity in PC12 – cell-based, CRE-LacZ reporter, forskolin-stimulated, primary screen (AID 1146); settings: luminescence, 4.5 h, higher = more signal, called active from +8 up or from −8 down;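 note: PC12 cells with 6xCRE LacZ reporter stimulated by forskolin 10 µM; beta-galactosidase reporter signal reflecting CREB driven transcription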
# [15] = biological target: Streptavidin (Streptomyces avidinii) (UniProt P22629); assay: compounds binding control protein streptavidin – biophysical, small-molecule microarray, 635/667 nm fluorescence, artefact control for SMM compound annotation, primary screen (AID 1147); settings: higher = more signal;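 note: signal reflects streptavidin binding to arrayed compounds as a control protein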
# [16] = probe aInhba binding on compound microarray – biochemical, small-molecule microarray, 635/667 nm fluorescence, primary screen (AID 1148); settings: higher = more signal;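 note: score merges 667nm spot fluorescence with signal-to-noise for antibody binding to printed compounds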
# Torsin-1A (Homo sapiens) [17] = biological target: Torsin-1A (Homo sapiens) (UniProt O14656); assay: TOR1A wild-type binding on microarray – cell lysate, small-molecule microarray, lysate, 635/667 nm, primary screen (AID 1149); settings: COS7 hTOR1A-WT lysate, 635 nm fluorescence, higher = more signal
# Torsin-1A (Homo sapiens) [18] = biological target: Torsin-1A (Homo sapiens) (UniProt O14656); assay: torsin A mutant lysate binding on microarrays – cell lysate, small-molecule microarray, COS7 lysate, 635/667 nm fluorescence, primary screen (AID 1150); settings: COS7 hTOR1A mutant lysate, 635 nm fluorescence, higher = more signal;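 note: score pools 667 nm emission and signal to noise measuring lysate protein binding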
# [19] = tested on: Sonic hedgehog protein (Shh); assay: Sonic hedgehog microarray binding compounds – biochemical, small-molecule microarray, 635/667 nm fluorescence, primary screen (AID 1151); settings: 635 nm fluorescence, higher = more signal;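 note: Shh protein binding to compounds spotted on small-molecule microarray slides; score combines spot fluorescence intensity with signal-to-noise across triplicate slides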
# Chain of Torsin-1A (Homo sapiens) (O14656 whole entry, looked up): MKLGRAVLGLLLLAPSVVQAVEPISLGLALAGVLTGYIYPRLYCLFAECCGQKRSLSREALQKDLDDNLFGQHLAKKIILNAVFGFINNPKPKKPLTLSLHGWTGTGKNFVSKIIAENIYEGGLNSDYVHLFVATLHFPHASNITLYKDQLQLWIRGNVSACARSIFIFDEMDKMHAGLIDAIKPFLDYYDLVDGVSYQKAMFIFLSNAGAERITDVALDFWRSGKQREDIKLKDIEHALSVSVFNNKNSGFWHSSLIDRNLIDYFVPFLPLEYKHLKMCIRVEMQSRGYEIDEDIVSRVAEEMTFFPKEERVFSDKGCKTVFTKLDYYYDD
# Chain of Follistatin (Homo sapiens) (P19883 whole entry, looked up): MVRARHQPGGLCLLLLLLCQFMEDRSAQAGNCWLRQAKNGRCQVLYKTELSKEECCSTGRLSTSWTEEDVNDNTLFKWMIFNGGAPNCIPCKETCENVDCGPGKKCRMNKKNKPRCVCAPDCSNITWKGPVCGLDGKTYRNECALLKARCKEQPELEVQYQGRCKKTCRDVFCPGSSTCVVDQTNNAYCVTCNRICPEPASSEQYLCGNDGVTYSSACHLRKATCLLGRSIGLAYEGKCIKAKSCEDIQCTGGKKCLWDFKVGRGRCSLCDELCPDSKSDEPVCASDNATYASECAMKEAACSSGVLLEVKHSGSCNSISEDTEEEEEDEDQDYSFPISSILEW
# Chain of Streptavidin (Streptomyces avidinii) (P22629 whole entry, looked up): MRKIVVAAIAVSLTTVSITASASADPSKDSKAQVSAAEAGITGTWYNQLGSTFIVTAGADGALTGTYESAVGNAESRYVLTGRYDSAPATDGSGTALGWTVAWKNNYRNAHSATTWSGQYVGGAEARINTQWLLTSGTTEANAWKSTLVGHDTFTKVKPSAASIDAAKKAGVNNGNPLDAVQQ
# Chain of Luciferin 4-monooxygenase (Photinus pyralis) (P08659 whole entry, looked up): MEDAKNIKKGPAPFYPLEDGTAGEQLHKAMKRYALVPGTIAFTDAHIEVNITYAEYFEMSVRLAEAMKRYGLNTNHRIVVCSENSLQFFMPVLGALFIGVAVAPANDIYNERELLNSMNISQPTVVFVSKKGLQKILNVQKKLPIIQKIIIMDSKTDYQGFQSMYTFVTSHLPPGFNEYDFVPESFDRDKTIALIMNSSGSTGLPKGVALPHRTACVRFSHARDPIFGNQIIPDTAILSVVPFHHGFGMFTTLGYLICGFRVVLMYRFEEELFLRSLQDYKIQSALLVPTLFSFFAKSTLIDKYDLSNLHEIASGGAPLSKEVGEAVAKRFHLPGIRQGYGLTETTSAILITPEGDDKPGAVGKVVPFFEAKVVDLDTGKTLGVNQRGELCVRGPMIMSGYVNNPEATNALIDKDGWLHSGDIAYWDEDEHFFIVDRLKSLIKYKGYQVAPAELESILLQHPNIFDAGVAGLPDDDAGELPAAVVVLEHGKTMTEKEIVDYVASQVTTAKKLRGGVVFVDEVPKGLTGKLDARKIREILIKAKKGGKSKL
# Chain of Focal adhesion kinase 1 (Homo sapiens) (Q05397 whole entry, looked up): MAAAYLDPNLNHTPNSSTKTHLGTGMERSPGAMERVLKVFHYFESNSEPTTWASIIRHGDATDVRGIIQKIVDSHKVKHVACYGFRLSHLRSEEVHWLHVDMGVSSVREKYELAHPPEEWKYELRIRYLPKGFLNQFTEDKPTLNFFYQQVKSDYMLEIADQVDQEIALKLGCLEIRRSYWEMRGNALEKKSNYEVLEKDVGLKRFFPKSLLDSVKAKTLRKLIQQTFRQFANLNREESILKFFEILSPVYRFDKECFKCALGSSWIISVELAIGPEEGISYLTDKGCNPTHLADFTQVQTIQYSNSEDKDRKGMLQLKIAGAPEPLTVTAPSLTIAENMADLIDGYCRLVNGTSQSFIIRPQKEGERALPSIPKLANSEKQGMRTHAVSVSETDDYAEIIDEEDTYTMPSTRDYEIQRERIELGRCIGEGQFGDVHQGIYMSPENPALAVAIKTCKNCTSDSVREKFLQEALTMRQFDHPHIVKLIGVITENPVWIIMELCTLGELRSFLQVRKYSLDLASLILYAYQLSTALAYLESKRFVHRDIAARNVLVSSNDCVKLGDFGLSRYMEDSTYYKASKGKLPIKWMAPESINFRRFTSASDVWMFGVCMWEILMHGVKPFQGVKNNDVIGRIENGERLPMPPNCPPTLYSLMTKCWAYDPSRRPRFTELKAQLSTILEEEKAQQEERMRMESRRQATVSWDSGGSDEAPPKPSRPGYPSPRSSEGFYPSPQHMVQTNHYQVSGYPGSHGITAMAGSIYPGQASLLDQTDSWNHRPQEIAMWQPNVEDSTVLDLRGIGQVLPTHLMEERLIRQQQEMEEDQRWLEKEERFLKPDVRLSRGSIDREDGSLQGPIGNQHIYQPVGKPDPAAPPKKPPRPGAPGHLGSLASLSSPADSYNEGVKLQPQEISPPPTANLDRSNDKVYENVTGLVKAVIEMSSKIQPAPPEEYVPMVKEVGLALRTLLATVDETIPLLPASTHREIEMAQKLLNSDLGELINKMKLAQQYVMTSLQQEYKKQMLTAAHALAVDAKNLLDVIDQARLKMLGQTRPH
# Chain of Fibroblast growth factor 2 (Homo sapiens) (P09038 whole entry, looked up): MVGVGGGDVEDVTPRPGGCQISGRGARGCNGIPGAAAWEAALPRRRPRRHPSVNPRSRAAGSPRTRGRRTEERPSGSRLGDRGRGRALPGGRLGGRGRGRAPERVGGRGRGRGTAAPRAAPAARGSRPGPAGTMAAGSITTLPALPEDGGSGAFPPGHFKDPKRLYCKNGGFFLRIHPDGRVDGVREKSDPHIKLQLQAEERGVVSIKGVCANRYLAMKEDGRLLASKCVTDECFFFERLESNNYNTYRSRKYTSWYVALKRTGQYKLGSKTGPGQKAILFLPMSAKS
SMILES,composite z-score [1],composite z-score [2],composite z-score [3],composite z-score [4],composite z-score [5],composite z-score [6],z-score [7],composite z-score (Lefty1),composite z-score [8],z-score [9],composite z-score [10],z-score [11],z-score [12],z-score [13],z-score [14],composite z-score [15],composite z-score [16],composite z-score (Torsin-1A (Homo sapiens) [17]),composite z-score (Torsin-1A (Homo sapiens) [18]),composite z-score [19]
COCCOC(=O)N1C(=O)[C@@]2(c3cc(C#CCCO)ccc31)[C@H](C(=O)Nc1nc3ccccc3s1)[C@H]1C(=O)O[C@H](c3ccccc3)[C@H](c3ccccc3)N1[C@@H]2c1ccc(O)cc1,2.54,1.24,0.978,0.919,1.38,1.28,-0.137,1.05,0.777,0.57 (inactive),0.73,-1.16 (inactive),0.263 (inactive),-0.168 (inactive),2.14 (inactive),0.809,0.279,0.772,0.833,1.06
C[N+](C)(C)CCCC[C@@H]1NC(=O)[C@@H]2C[C@H](C(=O)NCCCCCCN)[C@H](c3cccc(OCCO)c3)N2C1=O,3.26,1.16,0.866,0.841,0.976,0.5,0.197,1.16,1.11,-0.583 (inactive),0.397,0.279 (inactive),0.32 (inactive),2.84 (inactive),-0.618 (inactive),1.67,1.22,0.85,1.65,0.691
CC(C)C(O)C1C=CC2C(=O)N(c3ccccc3)C(=O)C2N1Nc1ccccc1 (stereo not given),0.331,1.29,0.463,1.05,0.986,-0.11,0.0126,0.63,1.14,0.172 (inactive),0.271,-3.03 (inactive),-1.35 (inactive),0.819 (inactive),0.418 (inactive),0.874,0.0756,0.64,0.923,1.04
COc1ccc(C#Cc2ccc3c(c2)[C@]2(C(=O)N3)[C@H](c3ccc(O)cc3)N3[C@H](c4ccccc4)[C@H](c4ccccc4)OC(=O)[C@H]3[C@@H]2C(=O)Nc2nc3ccccc3s2)cc1,0.269,1.25,0.359,0.983,1.29,0.964,-2.1,0.882,0.768,-1.28 (inactive),0.108,-1.62 (inactive),-0.52 (inactive),0.389 (inactive),-0.513 (inactive),1.02,0.0797,1.16,0.168,0.329
COCCOC(=O)N1C(=O)[C@@]2(c3cc(C#CC4=CCCCC4)ccc31)[C@H](C(=O)Nc1nc3ccccc3s1)[C@H]1C(=O)O[C@H](c3ccccc3)[C@H](c3ccccc3)N1[C@@H]2c1ccc(O)cc1,0.174,1.21,1.38,0.362,1.39,1.7,-2.1,0.869,0.529,-1.5 (inactive),0.381,-0.67 (inactive),0.288 (inactive),0.532 (inactive),0.817 (inactive),1.25,-0.0178,1.15,0.358,2.06
